From PubChem BioAssay (EPA / NIEHS) come the findings set out here.

Experiment [1] can be described thus: CEETOX_H295R_ESTRADIOL: CeeTox H295R High-throughput Steroidogenesis Assay for Estradiol (AID 2283440).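 Further: estradiol secreted into medium quantified by LC-MS/MS after dansyl derivatisation.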 The settings on record: actives raise or lower the signal. In a few lines: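 H295R, 48 h forskolin (10 uM) prestim → 48 h compound, 0.1% DMSO final. Estradiol in medium: MTBE extraction, dansyl chloride derivatization, LC-MS/MS. Fit bidirectional vs DMSO baseline; MTT viability in same wells.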

Experiment [2] can be described thus: CEETOX_H295R_ESTRONE: CeeTox H295R High-throughput Steroidogenesis Assay for Estrone (AID 2283441).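 Further: estrone secreted into medium measured by LC-MS/MS after dansyl derivatization.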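 On AC50: human adrenal H295R cells prestimulated with forskolin for two days.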 The settings on record: actives raise or lower the signal. A digest of the protocol: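 H295R cells prestimulated 48 h with 10 uM forskolin, then exposed 48 h to chemicals in 0.1% DMSO final; estrone in medium extracted with MTBE, dansyl-derivatized, quantified by HPLC-MS/MS; bidirectional fitting versus DMSO, viability by MTT.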

A short description of experiment [3]: CEETOX_H295R_PROG: CeeTox H295R High-throughput Steroidogenesis Assay for Progesterone (PROG) (AID 2283442).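 On AC50: human H295R adrenal cells primed with 10 µM forskolin before dosing.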 The settings on record: actives raise or lower the signal. In a few lines: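 Progesterone read-out: HPLC-MS/MS on MTBE extracts of conditioned medium after 48 h chemical exposure of forskolin-primed (10 uM, 48 h) H295R cells. Gain or loss of signal was fitted relative to DMSO baseline.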

Read-out in experiment [4]: Tumor necrosis factor receptor superfamily member 6 (Homo sapiens) (UniProt P25445)
As to the kind of experiment: LTEA_HepaRG_FAS: Life Technologies and Expression Analysis (LTEA) Assay for Fas cell surface death receptor (FAS) using HepaRG (AID 2283447). The settings on record: mRNA level, 48 h; actives raise or lower the signal. A digest of the protocol:
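Differentiated HepaRG cells in serum-free induction medium were exposed 48 h to 8 half-log concentrations up to 100 uM in 0.5% DMSO, in duplicate. FAS mRNA was measured by qRT-PCR normalised to ACTB, GAPDH and POLR2A; bidirectional fit versus DMSO.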

Read-out in experiment [5]: Fatty acid synthase (Homo sapiens) (UniProt P49327)
As to the kind of experiment: LTEA_HepaRG_FASN: Life Technologies and Expression Analysis (LTEA) Assay for Fatty Acid Synthase (FASN) using HepaRG (AID 2283448). The settings on record: mRNA level, 48 h; actives raise or lower the signal. In a few lines: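 Differentiated HepaRG cells in serum-free induction medium exposed 48 h in duplicate to eight half-log concentrations, top 100 uM, 0.5% DMSO. FASN mRNA by qRT-PCR normalised to ACTB, GAPDH, POLR2A; bidirectional fit versus DMSO.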

Read-out in experiment [6]: Cyclin D2 (CCND2), CCND2 (gene 894)
Description: LTEA_HepaRG_CCND2: Life Technologies and Expression Analysis (LTEA) Assay for Cyclin D2 (CCND2) using HepaRG (AID 2283449).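 Further: CCND2 transcript measured by TaqMan qRT-PCR and normalised to three housekeeping genes.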 The settings on record: mRNA level, 48 h; actives raise or lower the signal. In a few lines:
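Chemicals in 0.5% DMSO, eight half-log concentrations from 100 uM top, were applied in duplicate for 48 h to human HepaRG cells in serum-free induction medium. CCND2 mRNA by TaqMan qRT-PCR, normalised to ACTB/GAPDH/POLR2A; bidirectional fit versus DMSO.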

Read-out in experiment [7]: Cyclin D1 (CCND1), CCND1 (gene 595)
Description: LTEA_HepaRG_CCND1: Life Technologies and Expression Analysis (LTEA) Assay for Cyclin D1 (CCND1) using HepaRG (AID 2283451). The settings on record: mRNA level, 48 h; actives raise or lower the signal. In a few lines: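 qRT-PCR (Fluidigm 96.96 array) read-out of transcript level, housekeeping-normalized (ACTB/GAPDH/POLR2A). HepaRG cells, 48 h chemical exposure, 8-point half-log series from 100 uM, 0.5% DMSO vehicle; gain or loss relative to DMSO baseline.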

Read-out in experiment [8]: flavin-containing dimethylaniline monooxygenases 3 (FMO3), FMO3 (gene 2328)
As to the kind of experiment: LTEA_HepaRG_FMO3: Life Technologies and Expression Analysis (LTEA) Assay for flavin-containing dimethylaniline monooxygenases 3 (FMO3) using HepaRG (AID 2283453). The settings on record: mRNA level, 48 h; actives raise or lower the signal. A digest of the protocol: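 Differentiated HepaRG cells in serum-free induction medium, exposed 48 h in duplicate to 8 half-log concentrations up to 100 uM in 0.5% DMSO. FMO3 mRNA by qRT-PCR, normalized to ACTB, GAPDH, POLR2A; bidirectional fit vs DMSO.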

Read-out in experiment [9]: Cytochrome P450 (CYP1A1), CYP1A1 (gene 1543)
As to the kind of experiment: LTEA_HepaRG_CYP1A1: Life Technologies and Expression Analysis (LTEA) Assay for Cytochrome P450 (CYP1A1) using HepaRG (AID 2283454). The settings on record: mRNA level, 48 h; actives raise or lower the signal. In a few lines:
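qRT-PCR read-out: CYP1A1 transcript normalized to three housekeeping genes, fitted bidirectionally against 0.5% DMSO vehicle baseline. Human HepaRG cells, 48 h chemical exposure, 8-point half-log series topping at 100 uM.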

Read-out in experiment [10]: CFLAR gene, CFLAR (gene 8837)
As to the kind of experiment: LTEA_HepaRG_CFLAR: Life Technologies and Expression Analysis (LTEA) Assay for CFLAR gene using HepaRG (AID 2283455). The settings on record: mRNA level, 48 h; actives raise or lower the signal. In a few lines: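 Differentiated HepaRG cells in serum-free induction medium were exposed 48 h in duplicate to eight half-log concentrations up to 100 uM in 0.5% DMSO; mRNA measured by TaqMan qRT-PCR, normalized to ACTB, GAPDH, POLR2A; bidirectional fitting versus DMSO.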

Read-out in experiment [11]: Forkhead box O1 (FOXO1), FOXO1 (gene 2308)
As to the kind of experiment: LTEA_HepaRG_FOXO1: Life Technologies and Expression Analysis (LTEA) Assay for Forkhead box O1 (FOXO1) using HepaRG (AID 2283456). The settings on record: mRNA level, 48 h; actives raise or lower the signal. In a few lines: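 Differentiated HepaRG cells, in serum-free induction medium with 0.5% DMSO, exposed 48 h in duplicate to 8-point half-log series from 100 uM. FOXO1 mRNA measured by TaqMan qRT-PCR, normalized to ACTB, GAPDH, POLR2A; bidirectional fit versus DMSO.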

Read-out in experiment [12]: growth arrest and DNA damage 45 (GADD45A), GADD45A (gene 1647)
Description: LTEA_HepaRG_GADD45A: Life Technologies and Expression Analysis (LTEA) Assay for growth arrest and DNA damage 45 (GADD45A) using HepaRG (AID 2283458). The settings on record: mRNA level, 48 h; actives raise or lower the signal. A digest of the protocol:
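Differentiated HepaRG cells exposed 48 h in serum-free induction medium to 8 concentrations, top 100 uM in half-log steps, 0.5% DMSO. GADD45A mRNA quantified by qRT-PCR, normalized to ACTB, GAPDH and POLR2A; bidirectional fit versus DMSO.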

Read-out in experiment [13]: Forkhead box O3 (FOXO3), FOXO3 (gene 2309)
As to the kind of experiment: LTEA_HepaRG_FOXO3: Life Technologies and Expression Analysis (LTEA) Assay for Forkhead box O3 (FOXO3) using HepaRG (AID 2283459). The settings on record: mRNA level, 48 h; actives raise or lower the signal. In a few lines:
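Differentiated human HepaRG cells, 48 h post-plating, exposed in duplicate for 48 h in serum-free induction medium; 8-point half-log series from 100 uM in 0.5% DMSO. FOXO3 mRNA by TaqMan qRT-PCR, normalized to ACTB/GAPDH/POLR2A; bidirectional fit versus DMSO.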

The nature of experiment [14]: CEETOX_H295R_CORTIC: CeeTox H295R High-throughput Steroidogenesis Assay for Corticosterone (CORTIC) (AID 2283437).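 Further: corticosterone secreted into medium quantified by mass spectrometry.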 The settings on record: actives raise or lower the signal. In a few lines: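 H295R adrenal cells prestimulated 48 hours with 10 uM forskolin, then exposed 48 hours to chemical in 0.1% DMSO. Corticosterone in medium measured by HPLC-MS/MS after MTBE extraction; MTT viability in the same wells; bidirectional fit versus DMSO.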

Experiment [15] in a line: CEETOX_H295R_CORTISOL: CeeTox H295R High-throughput Steroidogenesis Assay for Cortisol (AID 2283438).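 Further: cortisol secreted into medium quantified by LC-MS/MS.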 The settings on record: actives raise or lower the signal. A digest of the protocol:
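Forskolin-primed H295R cells (10 uM, 48 h) treated 48 h with test chemical in 0.1% DMSO. Cortisol in medium quantified by MTBE extraction and HPLC-MS/MS; bidirectional fit vs DMSO, MTT viability in same wells.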

Experiment [16] in a line: CEETOX_H295R_DOC: CeeTox H295R High-throughput Steroidogenesis Assay for DOC (AID 2283439). The settings on record: actives raise or lower the signal. A digest of the protocol:
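H295R cells prestimulated 48 h with 10 uM forskolin, then exposed 48 h to test chemical (0.1% DMSO final). Medium 11-deoxycorticosterone measured by HPLC-MS/MS after MTBE extraction; bidirectional fit vs DMSO, viability checked by MTT in same wells.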

Read-out in experiment [17]: Cyclin Dependent Kinase Inhibitor 1A (CDKN1A), CDKN1A (gene 1026)
Description: LTEA_HepaRG_CDKN1A: Life Technologies and Expression Analysis (LTEA) Assay for Cyclin Dependent Kinase Inhibitor 1A (CDKN1A) using HepaRG (AID 2283450). The settings on record: mRNA level, 48 h; actives raise or lower the signal. A digest of the protocol:
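HepaRG, 48 h dosing, 8-pt half-log series from 100 uM top, 0.5% DMSO vehicle, duplicates. Readout: TaqMan qRT-PCR of CDKN1A transcript, housekeeping-normalized (ACTB, GAPDH, POLR2A). Up/down curve fit relative to DMSO.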

Read-out in experiment [18]: catalase (CAT), CAT (gene 847)
Description: LTEA_HepaRG_CAT: Life Technologies and Expression Analysis (LTEA) Assay for catalase (CAT) using HepaRG (AID 2283452). The settings on record: mRNA level, 48 h; actives raise or lower the signal. A digest of the protocol: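 HepaRG cells in serum-free induction medium, 0.5% DMSO vehicle, exposed 48 h in duplicate over 8 half-log concentrations from 100 uM. CAT mRNA measured by qRT-PCR, normalized to ACTB, GAPDH, POLR2A; bidirectional fit versus DMSO.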

Active and inactive are the calls of the source. How the source made its calls: active means hit-call score of the fitted dose curve at least 0.9, where 1 is the maximum; inactive means score below 0.9.

Chain of Fatty acid synthase (Homo sapiens) (P49327 whole entry, looked up): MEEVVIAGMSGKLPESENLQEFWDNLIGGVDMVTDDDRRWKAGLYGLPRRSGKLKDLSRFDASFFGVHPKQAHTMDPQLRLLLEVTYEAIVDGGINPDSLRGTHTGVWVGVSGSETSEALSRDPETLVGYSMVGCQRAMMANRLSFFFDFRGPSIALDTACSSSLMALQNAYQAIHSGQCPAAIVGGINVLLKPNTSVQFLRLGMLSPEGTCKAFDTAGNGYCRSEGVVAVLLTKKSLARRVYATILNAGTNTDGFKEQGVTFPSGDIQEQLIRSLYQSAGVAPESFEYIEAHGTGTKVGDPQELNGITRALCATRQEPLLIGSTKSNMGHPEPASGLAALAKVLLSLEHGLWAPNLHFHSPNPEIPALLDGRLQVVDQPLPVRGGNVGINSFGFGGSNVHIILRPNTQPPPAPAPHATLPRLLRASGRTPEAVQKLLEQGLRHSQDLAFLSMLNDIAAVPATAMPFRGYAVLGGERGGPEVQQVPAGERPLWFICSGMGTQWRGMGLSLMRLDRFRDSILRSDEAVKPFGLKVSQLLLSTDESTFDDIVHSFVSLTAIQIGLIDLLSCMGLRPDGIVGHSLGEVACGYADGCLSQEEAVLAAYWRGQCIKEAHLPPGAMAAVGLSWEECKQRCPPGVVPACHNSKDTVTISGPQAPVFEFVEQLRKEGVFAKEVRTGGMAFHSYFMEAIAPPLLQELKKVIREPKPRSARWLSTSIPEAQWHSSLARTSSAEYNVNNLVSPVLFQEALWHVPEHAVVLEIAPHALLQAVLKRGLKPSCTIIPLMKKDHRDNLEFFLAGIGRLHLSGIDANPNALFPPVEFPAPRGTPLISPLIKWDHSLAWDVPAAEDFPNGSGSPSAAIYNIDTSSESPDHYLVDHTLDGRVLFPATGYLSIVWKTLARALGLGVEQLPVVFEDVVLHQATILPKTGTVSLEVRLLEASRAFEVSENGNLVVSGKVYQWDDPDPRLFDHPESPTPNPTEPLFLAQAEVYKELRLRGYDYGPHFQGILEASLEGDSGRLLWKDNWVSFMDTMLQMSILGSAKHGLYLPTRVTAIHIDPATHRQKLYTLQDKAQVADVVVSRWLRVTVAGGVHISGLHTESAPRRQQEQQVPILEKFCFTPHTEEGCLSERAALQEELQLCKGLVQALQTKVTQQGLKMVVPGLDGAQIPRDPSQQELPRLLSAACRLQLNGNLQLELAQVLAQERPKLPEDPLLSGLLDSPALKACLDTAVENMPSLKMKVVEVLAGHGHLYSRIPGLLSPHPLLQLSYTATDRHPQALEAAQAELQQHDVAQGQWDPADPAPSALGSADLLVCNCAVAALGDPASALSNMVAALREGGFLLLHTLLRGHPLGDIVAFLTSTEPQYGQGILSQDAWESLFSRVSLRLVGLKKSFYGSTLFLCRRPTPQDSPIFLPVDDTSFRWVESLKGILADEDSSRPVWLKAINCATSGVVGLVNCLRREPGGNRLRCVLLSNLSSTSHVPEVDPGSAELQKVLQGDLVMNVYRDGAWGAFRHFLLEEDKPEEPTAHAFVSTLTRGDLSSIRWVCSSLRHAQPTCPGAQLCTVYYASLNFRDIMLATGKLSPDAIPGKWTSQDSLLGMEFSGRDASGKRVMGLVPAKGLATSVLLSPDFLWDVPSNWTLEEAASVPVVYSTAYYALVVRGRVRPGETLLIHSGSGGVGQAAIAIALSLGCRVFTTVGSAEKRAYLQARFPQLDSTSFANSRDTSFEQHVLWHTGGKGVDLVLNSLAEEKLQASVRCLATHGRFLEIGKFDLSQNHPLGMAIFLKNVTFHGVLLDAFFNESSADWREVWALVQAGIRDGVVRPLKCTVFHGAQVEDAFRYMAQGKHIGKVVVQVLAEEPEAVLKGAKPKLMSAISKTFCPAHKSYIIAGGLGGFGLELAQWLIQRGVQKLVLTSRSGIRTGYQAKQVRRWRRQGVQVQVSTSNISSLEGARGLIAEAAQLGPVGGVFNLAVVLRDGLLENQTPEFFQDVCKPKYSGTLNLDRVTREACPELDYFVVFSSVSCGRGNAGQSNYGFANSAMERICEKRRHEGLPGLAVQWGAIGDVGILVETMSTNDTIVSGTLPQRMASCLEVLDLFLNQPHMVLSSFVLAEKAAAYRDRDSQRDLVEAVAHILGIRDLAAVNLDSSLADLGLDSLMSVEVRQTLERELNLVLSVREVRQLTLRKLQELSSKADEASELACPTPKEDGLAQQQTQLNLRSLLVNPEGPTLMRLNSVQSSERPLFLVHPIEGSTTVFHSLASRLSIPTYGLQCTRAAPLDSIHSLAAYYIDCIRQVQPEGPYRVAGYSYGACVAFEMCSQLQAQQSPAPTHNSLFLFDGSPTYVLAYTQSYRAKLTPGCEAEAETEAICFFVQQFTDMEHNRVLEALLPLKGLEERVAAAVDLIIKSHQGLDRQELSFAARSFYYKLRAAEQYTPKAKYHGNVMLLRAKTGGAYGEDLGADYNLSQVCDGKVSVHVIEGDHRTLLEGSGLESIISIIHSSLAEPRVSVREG

In general, AC50 refers to the midpoint of the concentration-response curve, whichever way the signal moves. As for `CCN(CC)C(=O)C(C)Oc1cccc2ccccc12` (stereo not drawn), the outcome in experiment [1], in experiment [2], in experiment [3], in experiment [4], in experiment [5] and in experiment [6] was inactive. For the same compound, the compound was classed as inactive in experiment [7], in [10], in [11], in [12] and in experiment [13]. For the same compound, the half-maximal activity concentration (AC50) in experiment [8] is 82.9 µM (active); in [9], 36.9 µM (active).

Regarding `COc1cc(Cl)c(OC)cc1Cl`, the compound was classed as inactive in experiment [14], in [15], in experiment [16], in experiment [1], in [2] and in [3]. Besides, the outcome in experiment [5], in [6], in experiment [7], in [8], in [10] and in experiment [11] was inactive. The outcome in experiment [12] and in [13] was inactive. The AC50 in experiment [9] was 27.9 µM (active).

For `CC(C)(C)C(=O)C(Oc1ccc(Cl)cc1)n1cncn1` (stereo not drawn), the call in experiment [14], in experiment [16], in [6], in experiment [17], in experiment [7] and in experiment [18] was inactive. The result in [8], in experiment [10], in [11], in experiment [12] and in experiment [13] was inactive. In addition, the AC50 in experiment [15] is 21.2 µM (active); in [1], 21.7 µM (active); in [2], 41.2 µM (active); in experiment [3], 3.12 µM (active); in experiment [5] it was 50 µM (active); in experiment [9], 37 µM (active).

Turning to `CC1(C)CON(Cc2ccccc2Cl)C1=O`, the call in [1], in experiment [2], in experiment [3], in experiment [5], in experiment [6] and in experiment [17] was inactive. Also, the compound was classed as inactive in experiment [7], in experiment [8], in experiment [10], in experiment [11], in [12] and in experiment [13]. Moreover, in experiment [9], the concentration at half-maximal activity (AC50) was 50 µM (active).
